In PubChem BioAssay (NCI):
The panel holds about 79,000 compounds, 15% with a hit somewhere; the sample as a whole holds those more often. No stated cut-off is given here; in the data, active means growth inhibition above about 70%; inactive means the rest.

Columns and labels:
[1] = NCI Yeast Anticancer Drug Screen. Data for the rad50 strain (AID 155);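 further: 0% = growth of vehicle-only cultures of the same strain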; conditions: S. cerevisiae rad50 strain growth inhibition; at 50.0 µM; stronger effect = higher value
Outline: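 Relative growth inhibition (compound vs vehicle) was measured in yeast with a defined repair-gene alteration.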

[2] = NCI Yeast Anticancer Drug Screen. Data for the mec2-1 strain (AID 157); conditions: S. cerevisiae mec2-1 strain, at 50.0 µM, stronger effect = higher value
Outline: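 Yeast mec2-1 mutant treated with compound. Readout: growth inhibition vs vehicle controls.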

[3] = NCI Yeast Anticancer Drug Screen. Data for the sgs1 mgt1 strain (AID 161);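 further: 0% = growth of cultures given vehicle only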; conditions: S. cerevisiae sgs1 mgt1 strain, at 50.0 µM, stronger effect = higher value
Outline: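 Read-out: growth inhibition vs vehicle controls. Cells: mutant yeast strain deficient in DNA damage repair.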

[4] = NCI Yeast Anticancer Drug Screen. Data for the cln2 rad14 strain (AID 165);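 further: 0% = growth equal to vehicle treated cultures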; conditions: S. cerevisiae cln2 rad14 strain, at 50.0 µM, stronger effect = higher value
Outline: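 cln2 rad14 yeast strain; compound exposure; growth inhibition read vs vehicle controls.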

[5] = NCI Yeast Anticancer Drug Screen. Data for the bub3 strain (AID 167); conditions: S. cerevisiae bub3 mutant strain, at 50.0 µM, stronger effect = higher value
Outline: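 Screening used yeast with an engineered genetic alteration affecting cell cycle control. Compound-exposed cultures were compared with vehicle cultures, and reduced growth was taken as inhibition.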

[6] = NCI Yeast Anticancer Drug Screen. Data for the mlh1 rad18 strain (AID 175); conditions: S. cerevisiae mlh1 rad18 strain growth inhibition; at 50.0 µM; stronger effect = higher value
Outline: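 Yeast w/ defined DNA-repair lesions; compound exposure; growth vs vehicle controls → % inhibition.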

Measured: growth inhibition

CC(=O)CCc1cccc([N+](=O)[O-])c1
inactive: [1] -17.6% | [2] -5.1% | [3] -14.5% | [4] -6.85% | [5] -0.15% | [6] -7.25%

O=Cc1ccnc2ccccc12
inactive: [1] 0.9% | [2] 1% | [3] 6.25% | [4] 4% | [5] -3.55% | [6] 6.85%

CN(C)CCSC(CO)c1ccccc1 (configuration not stated)
inactive: [1] -12.7% | [2] -13.4% | [3] 2.85% | [4] 9.2% | [5] -1.15% | [6] -6.5%

C/C=C(\C)c1cc(=O)c2c(C)cc3c(c2o1)C(=O)c1c(O)c(C2CC(C)(N(C)C)C(OC(C)=O)C(C)O2)cc(C2CC(N(C)C)C(O)C(C)O2)c1C3=O (configuration not stated)
inactive: [1] 17% | [2] 1.95% | [3] 9.8% | [4] 7.35% | [5] 8.15% | [6] -59.6%

Oc1c(Br)cc(Br)cc1/C=N/N=C/c1cc(Br)cc(Br)c1O
inactive: [1] -6.7% | [2] -20% | [3] -15.9% | [4] 0.2% | [5] -8.5% | [6] 7.5%

O=C(Nc1ccc([N+](=O)[O-])cc1Cl)OCCc1ccccn1
inactive: [1] 3.25% | [2] 26.9% | [3] 23.6% | [4] -10.6% | [5] 52% | [6] 20.5%

Cc1ccc(C(C)C)c(OCC2=NCCN2C)c1
inactive: [1] -7.15% | [2] -3.15% | [3] 3.35% | [4] 0.4% | [5] -16.1% | [6] -10.2%

CCOC(=O)C(C)Oc1ccc(Cn2ccnn2)cc1 (configuration not stated)
inactive: [1] -20.1% | [2] -1.25% | [3] 15.9% | [4] -4.05% | [5] 3.1% | [6] 6.25%

O=S=C(c1ccccc1)N1CCc2ccccc21
inactive: [1] 22.4% | [2] 3.75% | [3] 12.1% | [4] 7.15% | [5] 18.4% | [6] 22.7%

CC1OCC2CC3(O1)OC3C(COCC1OC3COC(C)OC4(C3)OC14)O2 (configuration not stated)
inactive: [1] -7.05% | [2] -25.3% | [3] -3.45% | [4] -44.5% | [5] -3.15% | [6] -14.9%

O=c1c2ccccc2[nH]c2ccc(Br)cc12
inactive: [1] 8.25% | [2] 2.2% | [3] 3.8% | [4] -6.1% | [5] 2.95% | [6] 17.8%

CC(C)CN(CC(=O)NC(=O)c1ccccc1)CC(C)C
inactive: [1] -2.1% | [2] -10.1% | [3] -12.2% | [4] -37.9% | [5] -4% | [6] -3.8%

O=c1c(O)c(-c2ccccc2)oc2cc(O)cc(O)c12
inactive: [1] 24.5% | [2] 4.4% | [3] 40.9% | [4] 25.8% | [5] 27.4% | [6] 28.7%

CC1(C(=O)O)CCCC1C(=O)O (configuration not stated)
inactive: [1] 12.5% | [2] 6.8% | [3] 1.75% | [4] -8.05% | [5] -1.25% | [6] 12.1%

CC1C(c2ccccc2)(N(C)C)CS1(=O)=O (configuration not stated)
inactive: [1] -3.15% | [2] -8.5% | [3] -6.4% | [4] -74.7% | [5] 12.7% | [6] -8.6%

c1ccc(CCc2ccnc3ccccc23)cc1
inactive: [1] 8.15% | [2] 3.1% | [3] -2.9% | [4] 1.6% | [5] 9.15% | [6] 5.55%

Cc1ccc(N=NNc2ccccc2)cc1
inactive: [1] -7.7% | [2] -8.05% | [3] -7.65% | [4] -13.9% | [5] -11.3% | [6] -7.6%

S=C(Nc1c2c(nc3ccccc13)CCCC2)Nc1c2c(nc3ccccc13)CCCC2
inactive: [1] -14.9% | [2] 9.55% | [3] -0.3% | [4] 9.8% | [5] -17.9% | [6] 12%

O=C1OC(c2ccccc2)=N/C1=C\c1cccnc1
inactive: [1] 12.3% | [2] -3.25% | [3] 0% | [4] -10.3% | [5] -5.8% | [6] 13.1%

O=C(Nc1ccc([N+](=O)[O-])cc1)Nc1nccnn1
inactive: [1] 5.15% | [2] -13.1% | [3] 10.6% | [4] -39.9% | [5] 8.4% | [6] -0.8%

Cc1ccc(S(=O)(=O)NNS(=O)(=O)c2ccc(C)cc2)cc1
inactive: [1] 5% | [2] 9.6% | [3] 26.9% | [4] -5.95% | [5] 12.7% | [6] 17.2%

c1ccc(CCN=C2c3ccccc3-n3cccc32)nc1
inactive: [1] 33.5% | [2] 0.95% | [3] -6.75% | [4] -28.1% | [5] 10.6% | [6] 16.4%

CC(=O)OCC1OC(Nc2[nH]c(=O)[nH]c(=O)c2N=O)C(OC(C)=O)C(OC(C)=O)C1OC(C)=O (configuration not stated)
inactive: [1] 5.75% | [2] 3.75% | [3] 0.95% | [4] -1.5% | [5] -1.7% | [6] -10.3%

O=C(OCCOc1ccc(Cl)cc1Cl)c1ccccc1O
inactive: [1] -2.4% | [2] -17.4% | [3] -1.85% | [4] -12.8% | [5] 11.6% | [6] 0.3%

CC1(C)CC([NH-])(C(=O)O)CC(C)(C)N1O.CC1(C)CC([NH-])(C(=O)O)CC(C)(C)N1O.[Cu+2]
inactive: [1] 27.6% | [2] -17.9% | [3] 16.5% | [4] -20.3% | [5] 0.7% | [6] 4.55%

N#Cc1nc(NC(=O)c2ccccc2)sc1N
inactive: [1] -5.7% | [2] -29.9% | [3] -27.6% | [4] 11.2% | [5] 4.2% | [6] -10.2%

CN(C)N=Nc1ccc(C(=O)NC(Cc2ccccc2)C(=O)O)cc1 (configuration not stated)
inactive: [1] 1.45% | [2] -4.1% | [3] 3.2% | [4] 0.55% | [5] 3.3% | [6] 6.45%

COc1cc(C=O)cc(OC)c1
inactive: [1] -19.3% | [2] -49.3% | [3] -20.4% | [4] 12.4% | [5] -51% | [6] -2.25%

COc1nc(NC2OC(COC(C)=O)C(OC(C)=O)C(OC(C)=O)C2OC(C)=O)c(C(=O)CCl)c(=O)[nH]1 (configuration not stated)
inactive: [1] 3.75% | [2] 6.5% | [3] 8.45% | [4] -0.4% | [5] -2.2% | [6] 13.7%

O=C(O)c1c(F)c(F)c(C(=O)O)c(F)c1F
inactive: [1] 6.25% | [2] -15.8% | [3] 16.3% | [4] 15.1% | [5] 14.9% | [6] 11.5%

O/N=C1/CC2CCCCC2CC1(O)c1ccccc1 (configuration not stated)
inactive: [1] 17.3% | [2] 19.1% | [3] 17.6% | [4] 18.4% | [5] -3.55% | [6] 30.4%

CC(C)(C)c1ccc(O)c(CNCCO)c1
inactive: [1] 21.1% | [2] -6.65% | [3] -3.25% | [4] -28.1% | [5] 3.9% | [6] 8.05%

CN1CCC(CO)CC1
inactive: [1] -12.8% | [2] -2.7% | [3] -2.65% | [4] 9.05% | [5] 11.8% | [6] -8.4%

Cc1ccc2nc(N(C)C)nc-2c2[nH]c(=O)[nH]c12
inactive: [1] -28.9% | [2] -31.6% | [3] -12.2% | [4] 3.9% | [5] -28.9% | [6] -19.3%

CC(=O)OCC1OC(n2ncnc2CI)C(OC(C)=O)C(OC(C)=O)C1OC(C)=O (configuration not stated)
inactive: [1] 36.5% | [2] 8.35% | [3] 13.6% | [4] 16.9% | [5] 4.15% | [6] 21.5%

O=P(Nc1ccc(Cl)cc1)(c1ccc(Cl)cc1)c1ccc(Cl)cc1
inactive: [1] 17.6% | [2] 6.05% | [3] 4.05% | [4] -16.1% | [5] -0.15% | [6] 20.9%

O=C(Nc1cccc2ccccc12)c1ccccc1
inactive: [1] 18.4% | [2] -38.2% | [3] -0.25% | [4] -37.2% | [5] -9.45% | [6] 19.4%

C(#Cc1c2ccccc2c(C#Cc2ccccc2)c2c(-c3ccccc3)cccc12)c1ccccc1
inactive: [1] -11.1% | [2] 13.1% | [3] -3.5% | [4] 4.05% | [5] 45.6% | [6] 24.5%

Cc1ccc(NC(=O)Oc2ccc(Br)cc2)c([N+](=O)[O-])c1
inactive: [1] 20.4% | [2] 16.9% | [3] 16.3% | [4] 16.3% | [5] 11.3% | [6] 13.8%

c1ccc(-n2nnnc2-c2nnnn2-c2ccccc2)cc1
inactive: [1] -7.35% | [2] -5.2% | [3] -1.5% | [4] -18.7% | [5] 20.7% | [6] -11%

CCOC(=O)/C(C)=C(/C)Nc1ccccc1
inactive: [1] 1.45% | [2] 3.8% | [3] -1.25% | [4] -28.9% | [5] -10.1% | [6] 2.7%

C/C(CC(=O)Nc1cc(C)ccc1C)=N/N=C(N)N
inactive: [1] -24.6% | [2] -28.3% | [3] -11.5% | [4] 17.8% | [5] -22.9% | [6] -8.55%
